Here are results for three compounds from PubChem BioAssay (EPA / NIEHS).

Test [1] can be described thus: APR_HepG2_NuclearSize_72hr: Apredica 72-hour HepG2 Assay for Nuclear Size (AID 2282925). The following applies: high-content imaging, actives raise or lower the signal. Put shortly:
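Nuclear size was read by high-content imaging of Hoechst 33342 stain after formaldehyde fixation. Compounds ran 72 h on HepG2 at 0.39 to 200 uM, with final DMSO 0.5% v/v. Curves fitted both directions relative to DMSO control.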

Test [2] is described as follows: ATG_CRE_CIS: Attagene CIS-FACTORIAL HepG2 Assay for human cAMP Responsive Element (CRE) binding protein 3 (AID 2282926). As to conditions: HepG2 CRE cis-reporter, Attagene multiplexed mRNA; actives raise or lower the signal. Put shortly: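 Liver-derived HepG2, transfected with a CRE-containing reporter panel, exposed 24 h; transcript levels sized and quantified by capillary electrophoresis of labelled amplicons; signal changes either way referenced to vehicle.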

Test [3] addresses CCAAT/enhancer-binding protein beta (Homo sapiens) (UniProt P17676). Briefly: ATG_C_EBP_CIS: Attagene CIS-FACTORIAL HepG2 Assay for human CCAAT/Enhancer Binding Protein (C/EBP) beta (AID 2282927). The following applies: HepG2 Attagene cis-factorial transcription factor reporter; actives raise or lower the signal. Put shortly:
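Endogenous C/EBPb-driven reporter transcripts measured in transfected human HepG2 cells at 24 h via RT-PCR and capillary electrophoresis of labelled fragments. Activity fitted in both directions relative to DMSO baseline.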

Test [4] is described as follows: ATG_CMV_CIS: Attagene CIS-FACTORIAL HepG2 Assay for human CMV (Internal Marker) (AID 2282928).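 Also: endpoint acts as a background internal control marker rather than a target.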 As to conditions: HepG2 CMV promoter reporter, transcription factor profiling; actives raise or lower the signal. Put shortly: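 24 h chemical treatment, HepG2 with transient multi-reporter transfection; RNA → oligo(dT) RT → PCR → 6-FAM extension → HpaI digest → CE fluorescence. Bidirectional fit, DMSO negative control.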

Test [5] can be described thus: ATG_DR4_LXR_CIS: Attagene CIS-FACTORIAL HepG2 Assay for human Liver X Receptor (LXR), DR4 submotif (AID 2282929). As to conditions: HepG2 Attagene DR4 cis-reporter, mRNA transcription; actives raise or lower the signal. Put shortly: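 HepG2 cells were transiently transfected with multiple cis-regulated reporter units and dosed for 24 hours. The DR4 reporter mRNA was quantified by RT-PCR, 6-FAM labelling and capillary electrophoresis. Bidirectional fits used DMSO as baseline.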

The target of test [6] is Aryl hydrocarbon receptor (Homo sapiens) (UniProt P35869). The experiment in a line: ATG_Ahr_CIS: Attagene CIS-FACTORIAL HepG2 Assay for human Aryl Hydrocarbon Receptor (Ahr) (AID 2282930). As to conditions: HepG2 AhR cis-factorial reporter transcription; actives raise or lower the signal. Put shortly:
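Reporter mRNA levels, quantified by RT-PCR and fluorescent capillary electrophoresis, reflect endogenous AhR transcriptional activity in HepG2 cells carrying transfected cis-promoter reporter constructs. Readout at 24 h post-dose; gain or loss fitted against DMSO baseline.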

Test [7] can be described thus: ATG_AP_1_CIS: Attagene CIS-FACTORIAL HepG2 Assay for human Activator Protein 1 (AP-1) (AID 2282931). As to conditions: HepG2 Attagene cis-factorial AP-1 reporter mRNA; actives raise or lower the signal. Put shortly:
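HepG2 cells transiently transfected with cis-element-driven reporter transcription units, dosed for 24 hours. Reporter mRNA measured by RT-PCR, 6-FAM labelling, HpaI digestion and capillary electrophoresis. Bidirectional fitting against DMSO baseline.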

Test [8] is described as follows: ATG_AP_2_CIS: Attagene CIS-FACTORIAL HepG2 Assay for human Activator Protein 2 (AP-2) (AID 2282932). As to conditions: HepG2 AP-2 cis-reporter, Attagene transcription factor profiling; actives raise or lower the signal. Put shortly:
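Endogenous transcription factor activity is reported through transfected multiplex reporter constructs in HepG2, after 24 h of compound exposure. Transcripts were quantified by RT-PCR and capillary electrophoresis of fluorescent fragments. Bidirectional fit against DMSO.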

Test [9] is described as follows: ATG_BRE_CIS: Attagene CIS-FACTORIAL HepG2 Assay for human Bone Morphogenetic Protein (BMP) Response Element (BRE) (AID 2282933). As to conditions: HepG2 BMP response element reporter, Attagene transcription factor profiling; actives raise or lower the signal. Put shortly: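 Endogenous transcription factor activity at a BMP response element was monitored in transfected HepG2 cells 24 h after dosing. Fluorescent RT-PCR products were resolved by capillary electrophoresis, and activity was fitted in both directions versus DMSO.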

The target of test [10] is Retinoic acid receptor alpha (Homo sapiens) (UniProt P10276). Briefly: ATG_DR5_RAR_CIS: Attagene CIS-FACTORIAL HepG2 Assay for human Retinoic Acid Receptor Alpha (RARE), DR5 submotif (AID 2282934). The following applies: HepG2 Attagene cis-factorial RARE DR5 reporter, mRNA; actives raise or lower the signal. Put shortly:
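Reporter transcripts from a DR5-regulated unit, measured via RT-PCR plus capillary electrophoresis, reflect endogenous RAR activity in transiently transfected human HepG2 liver cells. Exposure lasted 24 h; gain or loss of signal scored against DMSO.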

For test [11], the target named is Transcription factor E2F1 (Homo sapiens) (UniProt Q01094). Briefly: ATG_E2F_CIS: Attagene CIS-FACTORIAL HepG2 Assay for human E2F Transcription Factor 1 (AID 2282935). As to conditions: HepG2 Attagene cis-reporter, E2F reporter RNA transcripts; actives raise or lower the signal. Put shortly:
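Gain or loss of reporter transcript, fitted against DMSO, reflects E2F1-driven transcription. Transiently transfected HepG2 dosed 24 h before RNA isolation. Quantified by fluorescent RT-PCR products separated by capillary electrophoresis.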

Test [12] can be described thus: ATG_E_Box_CIS: Attagene CIS-FACTORIAL HepG2 Assay for human Enhancer Box (E-box) (AID 2282936). As to conditions: HepG2 E-box cis-reporter transcription, actives raise or lower the signal. Put shortly: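 E-box-driven reporter transcripts measured in transiently transfected HepG2 after 24 h exposure: RNA reverse-transcribed, PCR-amplified, fluorescently labelled, digested and resolved by capillary electrophoresis. Gain or loss relative to DMSO.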

Test [13] can be described thus: ATG_M_61_CIS: Attagene CIS-FACTORIAL HepG2 Assay for M61 Transcription Factor (Internal Marker) (AID 2282937). As to conditions: HepG2 Attagene CIS-FACTORIAL M61 internal marker reporter; actives raise or lower the signal. Put shortly: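 HepG2 cells transiently transfected with multiplexed cis-promoter reporter units reporting endogenous transcription factor activity, measured 24 h after dosing. Reporter mRNA quantified by RT-PCR and capillary electrophoresis; bidirectional fit against DMSO baseline.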

A short description of test [14]: ATG_EGR_CIS: Attagene CIS-FACTORIAL HepG2 Assay for human Early Growth Response 1 (EGR1) (AID 2282938). The following applies: HepG2 Attagene CIS-FACTORIAL EGR reporter mRNA; actives raise or lower the signal. Put shortly:
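HepG2 cells transiently transfected with cis-element-driven multiplexed reporter units, dosed for 24 h. EGR1-element reporter mRNA quantified by RT-PCR, 6-FAM labelling, HpaI digestion and capillary electrophoresis; bidirectional fit versus DMSO.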

Test [15] in a line: ATG_M_19_CIS: Attagene CIS-FACTORIAL HepG2 Assay for M19 Transcription Factor (Internal Marker) (AID 2282939). As to conditions: HepG2 Attagene CIS-FACTORIAL M19 internal marker reporter; actives raise or lower the signal. Put shortly: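 Background-control endpoint from a multiplexed HepG2 reporter panel. Cells carrying cis-regulated reporter constructs are treated 24 h, then reporter transcripts are amplified, fluorescently labelled and sized by capillary electrophoresis. DMSO defines baseline.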

A short description of test [16]: ATG_ERE_CIS: Attagene CIS-FACTORIAL HepG2 Assay for Estrogen Response Element (ERE) (AID 2282940). As to conditions: HepG2 ERE cis-reporter, Attagene RNA transcript; actives raise or lower the signal. Put shortly:
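Cells used were human hepatoma HepG2, transfected with multiple reporter transcription units under cis-regulatory promoters. Reporter mRNA, read 24 h post-dosing via fluorescent RT-PCR products on capillary electrophoresis, was fitted bidirectionally relative to DMSO.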

Test [17] can be described thus: ATG_Ets_CIS: Attagene CIS-FACTORIAL HepG2 Assay for human Erythroblast Transformation Specific (ETS) (AID 2282941). As to conditions: HepG2 ETS cis-reporter transcription, actives raise or lower the signal. Put shortly:
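Cis-regulated reporter mRNA induction in HepG2 (transient transfection), 24 h exposure, RT-PCR plus capillary electrophoresis detection; DMSO serves as negative control and baseline.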

Test [18] addresses Hepatocyte nuclear factor 3-beta (Homo sapiens) (UniProt Q9Y261). Briefly: ATG_FoxA2_CIS: Attagene CIS-FACTORIAL HepG2 Assay for human Forkhead box A2 (FOXA2) (AID 2282942). As to conditions: HepG2 cis-reporter transcription factor activity, 24 h; actives raise or lower the signal. Put shortly:
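HepG2 transiently transfected with a multiplexed cis-promoter reporter library read endogenous FOXA2 activity. After 24 h compound exposure, reporter mRNA was quantified by RT-PCR, HpaI digestion and capillary electrophoresis. Bidirectional fit against DMSO.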

Test [19] can be described thus: ATG_FoxO_CIS: Attagene CIS-FACTORIAL HepG2 Assay for human Forkhead box O (FoxO) (AID 2282943). As to conditions: HepG2 Attagene cis-reporter, FoxO element, mRNA; actives raise or lower the signal. Put shortly: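 Endogenous transcription factor activity read from multiplexed cis-promoter reporter transcripts in transiently transfected HepG2, 24 h after dosing. Reporter RNA measured via RT-PCR plus capillary electrophoresis of FAM-labeled products; gain or loss relative to DMSO.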

The nature of test [20]: ATG_GATA_CIS: Attagene CIS-FACTORIAL HepG2 Assay for human GATA Binding Protein (AID 2282944). The following applies: HepG2 GATA cis-element reporter, Attagene multiplex mRNA; actives raise or lower the signal. Put shortly:
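Endogenous transcription factor activity was captured through cis-promoter-driven reporters in transfected HepG2 cells. After 24 h exposure, reporter transcripts were quantified by RT-PCR with fluorescent capillary electrophoresis, and responses fitted both directions against DMSO.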

The source made the active and inactive calls. The calls were made as follows: active = hit-call score of the fitted dose curve at least 0.9, where 1 is the maximum; inactive = score below 0.9.

Chain of Transcription factor E2F1 (Homo sapiens) (Q01094 whole entry, looked up): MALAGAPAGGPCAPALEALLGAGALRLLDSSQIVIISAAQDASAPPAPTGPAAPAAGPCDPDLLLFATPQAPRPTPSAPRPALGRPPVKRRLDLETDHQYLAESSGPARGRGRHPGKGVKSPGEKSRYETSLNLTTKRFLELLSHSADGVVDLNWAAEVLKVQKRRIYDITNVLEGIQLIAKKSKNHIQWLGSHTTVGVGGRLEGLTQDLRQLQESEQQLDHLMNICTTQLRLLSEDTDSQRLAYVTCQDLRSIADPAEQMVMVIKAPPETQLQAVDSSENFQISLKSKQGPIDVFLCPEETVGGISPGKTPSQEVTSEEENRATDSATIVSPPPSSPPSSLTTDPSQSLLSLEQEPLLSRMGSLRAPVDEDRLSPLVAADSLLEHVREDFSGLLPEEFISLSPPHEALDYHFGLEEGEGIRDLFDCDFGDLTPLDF
Chain of Aryl hydrocarbon receptor (Homo sapiens) (P35869 whole entry, looked up): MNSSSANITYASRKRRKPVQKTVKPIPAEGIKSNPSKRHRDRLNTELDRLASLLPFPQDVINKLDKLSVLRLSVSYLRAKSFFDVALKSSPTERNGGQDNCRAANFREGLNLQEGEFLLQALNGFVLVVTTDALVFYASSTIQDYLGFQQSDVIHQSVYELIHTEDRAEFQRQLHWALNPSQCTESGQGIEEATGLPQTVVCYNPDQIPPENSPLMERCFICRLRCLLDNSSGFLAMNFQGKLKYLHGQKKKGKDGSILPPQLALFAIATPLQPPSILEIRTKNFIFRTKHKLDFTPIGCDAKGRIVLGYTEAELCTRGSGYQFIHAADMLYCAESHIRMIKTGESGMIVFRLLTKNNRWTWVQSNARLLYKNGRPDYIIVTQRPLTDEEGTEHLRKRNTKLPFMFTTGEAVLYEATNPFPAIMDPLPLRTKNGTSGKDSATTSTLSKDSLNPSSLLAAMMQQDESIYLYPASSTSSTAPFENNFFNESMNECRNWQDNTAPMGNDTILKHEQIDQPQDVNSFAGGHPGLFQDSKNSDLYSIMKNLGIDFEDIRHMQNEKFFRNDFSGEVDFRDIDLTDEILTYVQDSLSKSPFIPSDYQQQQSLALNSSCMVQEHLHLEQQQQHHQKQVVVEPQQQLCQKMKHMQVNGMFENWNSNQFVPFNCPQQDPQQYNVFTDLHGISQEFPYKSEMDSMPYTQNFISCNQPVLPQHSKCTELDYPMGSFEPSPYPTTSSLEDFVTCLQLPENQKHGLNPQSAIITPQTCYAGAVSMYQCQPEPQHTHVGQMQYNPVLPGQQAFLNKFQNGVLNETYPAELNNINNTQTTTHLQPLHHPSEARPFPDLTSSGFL
Chain of CCAAT/enhancer-binding protein beta (Homo sapiens) (P17676 whole entry, looked up, the tested form may be a part): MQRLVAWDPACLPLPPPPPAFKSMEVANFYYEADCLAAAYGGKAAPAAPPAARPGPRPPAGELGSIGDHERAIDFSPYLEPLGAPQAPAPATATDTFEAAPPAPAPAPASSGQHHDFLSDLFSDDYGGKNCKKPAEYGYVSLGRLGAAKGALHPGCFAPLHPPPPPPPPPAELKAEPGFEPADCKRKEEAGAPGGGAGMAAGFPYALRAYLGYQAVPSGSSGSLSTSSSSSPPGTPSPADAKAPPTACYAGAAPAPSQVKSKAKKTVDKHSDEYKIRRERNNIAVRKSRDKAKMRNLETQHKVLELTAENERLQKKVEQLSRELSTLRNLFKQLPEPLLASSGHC
Chain of Hepatocyte nuclear factor 3-beta (Homo sapiens) (Q9Y261 whole entry, looked up): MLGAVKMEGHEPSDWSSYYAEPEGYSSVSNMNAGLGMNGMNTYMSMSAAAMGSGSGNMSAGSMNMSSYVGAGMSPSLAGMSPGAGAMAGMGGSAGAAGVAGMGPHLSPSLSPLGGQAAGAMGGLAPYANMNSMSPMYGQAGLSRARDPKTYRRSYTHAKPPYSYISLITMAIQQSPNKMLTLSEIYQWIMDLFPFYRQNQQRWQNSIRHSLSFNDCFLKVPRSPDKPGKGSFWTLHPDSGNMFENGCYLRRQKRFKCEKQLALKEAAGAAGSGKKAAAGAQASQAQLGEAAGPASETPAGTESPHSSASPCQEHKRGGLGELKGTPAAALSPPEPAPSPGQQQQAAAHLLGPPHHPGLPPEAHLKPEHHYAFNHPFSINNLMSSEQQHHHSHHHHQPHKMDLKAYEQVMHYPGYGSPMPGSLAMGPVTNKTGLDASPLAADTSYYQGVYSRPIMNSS
Chain of Retinoic acid receptor alpha (Homo sapiens) (P10276 whole entry, looked up): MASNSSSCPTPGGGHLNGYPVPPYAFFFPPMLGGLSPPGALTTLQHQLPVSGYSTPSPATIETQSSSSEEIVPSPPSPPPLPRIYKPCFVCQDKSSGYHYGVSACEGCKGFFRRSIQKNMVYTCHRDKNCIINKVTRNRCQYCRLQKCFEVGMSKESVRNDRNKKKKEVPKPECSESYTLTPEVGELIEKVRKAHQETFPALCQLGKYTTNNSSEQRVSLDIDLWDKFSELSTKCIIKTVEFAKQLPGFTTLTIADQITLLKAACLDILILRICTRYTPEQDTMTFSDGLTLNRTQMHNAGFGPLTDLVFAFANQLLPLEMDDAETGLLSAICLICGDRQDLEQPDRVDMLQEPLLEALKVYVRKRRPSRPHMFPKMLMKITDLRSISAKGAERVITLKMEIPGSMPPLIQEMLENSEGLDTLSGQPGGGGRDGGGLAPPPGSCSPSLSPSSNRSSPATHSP

Regarding `Nc1ccccc1N`, the call in test [1], in test [5], in test [8], in test [10], in test [11] and in test [12] was inactive. In addition, the outcome in [13], in [15], in [16], in test [17], in [18] and in [19] was inactive. In addition, the compound was called inactive in test [20]. Moreover, the AC50 was 72.5 µM (active) in test [2]; 54.2 µM (active) in test [3]; 24.2 µM (active) in [4]; 1.41 µM (active) in test [6]; 15.7 µM (active) in test [7]; 5.4 µM (active) in [9]. In test [14], the AC50 was 53.8 µM (active).

On to `Cc1ccc(Cl)cc1`, for which the compound was called inactive in test [1], in test [2], in [3], in test [4], in [5] and in [6]. Besides, the outcome in test [7], in test [8], in test [9], in test [11], in test [12] and in test [13] was inactive. In addition, the compound was called inactive in test [14], in [15], in [16], in [17], in test [18] and in test [19]. Also, in test [20], the compound was classed as inactive.

Take `CCCCCCC(=O)OCC`: the compound was called inactive in test [1], in test [2], in test [3], in test [4], in test [5] and in test [6]. For the same compound, the compound was called inactive in [7], in test [8], in [9], in test [11], in test [12] and in test [13]. In addition, the result in [14], in test [15], in [17], in test [18], in test [19] and in test [20] was inactive. Moreover, in test [16], the AC50 is 34.7 µM (active).
